Test results from the supplement of paper PMC10127200.
Where a name gives a salt, the structure may show the parent alone.

Experiments:
Assay in all cases: Euclidean distance of Cell Painting phenotypic profile (signed KS, 77 features) to DMSO centroid (dimensionless distance); 5 or 10 uM (library dependent); higher = stronger phenotypic change vs DMSO (phenoactivity)
Settings in all cases: 48 h
786-O = tested on: 786-O
Procedure, shortened: (§1)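 Phenoactivity is computed as Euclidean distance to the median vehicle profile. The profiles, drawn from 77 Harmony features scored as signed Kolmogorov-Smirnov statistics versus same-plate vehicle wells, were corrected for plate position, correlation-weighted and replicate-averaged at the top dose. Stained cells were imaged confocally at 20X (9 fields/well) after 48 h with library compounds at 10 or 5 uM, 0.1% DMSO final, in five cancer lines and a healthy fibroblast line.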

A549 = tested on: A549
Procedure, shortened: as §1

DU145 = tested on: DU145
Procedure, shortened: as §1

FB = tested on: FB
Procedure, shortened: as §1

HEPG2 = tested on: HEPG2
Procedure, shortened: as §1

OVCAR4 = tested on: OVCAR4
Procedure, shortened: as §1

Row | SMILES | Euclidean distance (786-O) | Euclidean distance (A549) | Euclidean distance (DU145) | Euclidean distance (FB) | Euclidean distance (HEPG2) | Euclidean distance (OVCAR4)
1 | COc1ccc(CN2C3CC2CN(c2ccc(-c4cc(OCC(C)(C)O)cn5ncc(C#N)c45)cn2)C3)cn1 [Selpercatinib (LOXO-292. ARRY-192)] | 0.919 | 2.72 | 0.961 | 1.56 | 0.545 | 1.15
2 | CN(C)CCN(Cc1ccc(Cl)cc1)c1ccccn1 [Chloropyramine hydrochloride] | 0.88 | 1.23 | 1.39 | 1.03 | 0.594 | 1.1
3 | CN(C)[C@@H]1C(O)=C(C(N)=O)C(=O)[C@@]2(O)C(O)=C3C(=O)c4c(O)ccc(Cl)c4[C@@H](O)[C@H]3C[C@@H]12 [Demeclocycline HCl] | 0.985 | 0.836 | 0.951 | 1.05 | 0.887 | 1.53
4 | NC(=O)c1ccccc1O [Salicylamide] | 1.39 | 1.58 | 1.56 | 1.4 | 0.71 | 2.3
5 | Oc1ccc(O)cc1 [Hydroquinone] | 1.49 | 1.06 | 1.21 | 1.36 | 1.04 | 1.09
6 | CCOC(=O)c1ccc(OC(=O)CCCCCNC(=N)N)cc1 [Gabexate Mesylate] | 1.36 | 0.886 | 1.01 | 0.822 | 1.58 | 1.68
7 | NCCS(=O)(=O)O [Taurine] | 1.5 | 0.858 | 1.34 | 0.921 | 0.768 | 1.35
8 | CCOC(=O)C1=C[C@@H](OC(CC)CC)[C@H](NC(C)=O)[C@@H](N)C1 [Oseltamivir phosphate] | 0.628 | 0.678 | 0.967 | 1.19 | 0.883 | 1.1
9 | COc1cc([C@@H]2c3cc4c(cc3[C@@H](O[C@@H]3O[C@@H]5CO[C@@H](C)O[C@H]5[C@H](O)[C@H]3O)[C@H]3COC(=O)[C@H]23)OCO4)cc(OC)c1O [Etoposide] | 4.29 | 2.57 | 3.62 | 3.88 | 4.18 | 3.21
10 | C#Cc1cccc(Nc2ncnc3cc(OCCOC)c(OCCOC)cc23)c1 [Erlotinib HCl (OSI-744)] | 1.55 | 1.87 | 1.94 | 1.57 | 0.884 | 2.37
11 | CC1=C(C(=O)OC(C)C)C(c2cccc([N+](=O)[O-])c2)C(C(=O)OC2CN(C(c3ccccc3)c3ccccc3)C2)=C(N)N1 (stereo not drawn) [Azelnidipine] | 1.85 | 3.31 | 1.12 | 1.17 | 1.44 | 2.01
12 | NNC(=O)c1ccncc1 [Isoniazid] | 1.4 | 1.36 | 0.961 | 1.16 | 0.573 | 0.885
13 | COC(=O)C1=CO[C@@H](O[C@@H]2O[C@H](CO)[C@@H](O)[C@H](O)[C@H]2O)[C@@H]2C(CO)=CC[C@H]12 [Geniposide] | 0.724 | 0.87 | 1.03 | 0.949 | 0.616 | 1.23
14 | O=C(Nc1cccc(C2=NCCN2)c1)Nc1cccc(C2=NCCN2)c1 [Imidocarb dipropionate] | 1.26 | 1.66 | 1.76 | 1.4 | 1.23 | 1.75
15 | CNC1(C)C2CCC(C2)C1(C)C (stereo not drawn) [Mecamylamine Hydrochloride] | 1.04 | 0.418 | 0.617 | 1.01 | 0.384 | 1.18
16 | Cc1c(Nc2ncccc2C(=O)O)cccc1C(F)(F)F [Flunixin Meglumin] | 1.03 | 0.853 | 0.874 | 0.516 | 1.42 | 1.88
17 | Fc1cc(-c2cccc3ncc(-c4cnn(C5CCNCC5)c4)nc23)cc(F)c1CN1CCOCC1 | 2.09 | 3.31 | 2.11 | 3.84 | 2.39 | 1.28
18 | C=CC(=O)N1CCC(CNc2ncnc(N)c2-c2ccc(Oc3ccccc3)cc2)CC1 [Evobrutinib] | 0.935 | 0.683 | 2.24 | 0.97 | 0.714 | 0.874
19 | CCC(CC)CC1(C(=O)Nc2ccccc2SC(=O)C(C)C)CCCCC1 | 1.26 | 1.07 | 0.832 | 1 | 0.428 | 0.986
20 | CCCCc1nc2cc(/C=C/C(=O)NO)ccc2n1CCN(CC)CC [Pracinostat (SB939)] | 2.82 | 4.04 | 3.89 | 4.08 | 3.78 | 3.46
21 | COc1cccc(-c2c(C)n(Cc3c(F)cccc3C(F)(F)F)c(=O)n(C[C@H](NCCCC(=O)O)c3ccccc3)c2=O)c1F [Elagolix Sodium] | 0.686 | 1.22 | 1.02 | 0.826 | 0.728 | 1.23
22 | O=c1cc(N2CCOCC2)oc2c(-c3cccc4c3sc3ccccc34)cccc12 | 3.24 | 2.66 | 2.15 | 3.31 | 2.73 | 1.93
23 | Cc1[nH]c(/C=C2\C(=O)Nc3ccccc32)c(C)c1CCC(=O)O [TSU-68 (SU6668. Orantinib)] | 0.704 | 0.699 | 0.85 | 0.825 | 0.787 | 0.814
24 | CCC1=C[C@@H]2CN(C1)Cc1c([nH]c3ccccc13)[C@@](C(=O)OC)(c1cc3c(cc1OC)N(C)[C@H]1[C@@](O)(C(=O)OC)[C@H](OC(C)=O)[C@]4(CC)C=CCN5CC[C@]31[C@@H]54)C2 [Vinorelbine Tartrate] | 3.19 | 3.7 | 4.27 | 3.46 | 2.97 | 3.03

Row | SMILES | Euclidean distance (786-O) | Euclidean distance (A549) | Euclidean distance (DU145) | Euclidean distance (FB) | Euclidean distance (HEPG2) | Euclidean distance (OVCAR4)
25 | CCOC(=O)C1=C(COCCN)NC(C)=C(C(=O)OC)C1c1ccccc1Cl (stereo not drawn) [Amlodipine] | 0.785 | 0.917 | 0.877 | 1.06 | 1.06 | 0.837
26 | CC1(C)S[C@@H]2[C@H](NC(=O)[C@H](NC(=O)N3CCN(S(C)(=O)=O)C3=O)c3ccccc3)C(=O)N2[C@H]1C(=O)O [Mezlocillin Sodium] | 1.2 | 0.987 | 1.43 | 1.15 | 1.72 | 0.751
27 | CCCCCN(C)CCC(O)(P(=O)(O)O)P(=O)(O)O [Ibandronate sodium] | 1.42 | 1.09 | 0.856 | 1.59 | 1.38 | 1.49
28 | COc1cc(NS(C)(=O)=O)ccc1Nc1c2ccccc2nc2ccccc12 [Amsacrine hydrochloride] | 3.5 | 3.49 | 4.13 | 3.04 | 3.28 | 3.46
29 | Cc1cnc(Nc2ccc(N3CCN(C)CC3)cc2)nc1Nc1cccc(S(=O)(=O)NC(C)(C)C)c1 | 3.77 | 4.93 | 3.18 | 3.58 | 2.58 | 3.26
30 | Cc1nc(-c2ccc(OCC(C)C)c(C#N)c2)sc1C(=O)O [Febuxostat] | 0.758 | 0.915 | 0.667 | 0.514 | 0.375 | 0.978
31 | N#Cc1cc(-c2n[nH]c(-c3ccncc3)n2)ccn1 [Topiroxostat] | 1.19 | 1.05 | 1.49 | 1.16 | 0.521 | 1.32
32 | CCCS(=O)(=O)N[C@H]1C[C@@H](N(C)c2ncnc3[nH]ccc23)C1 | 0.905 | 1.03 | 1.02 | 1.03 | 0.71 | 1.17
33 | O=C(Oc1ccccc1C(=O)O)c1ccccc1O [Sasapyrine] | 0.578 | 0.394 | 0.556 | 0.969 | 0.413 | 1.18
34 | C=CCc1ccc(O)c(OC)c1 [Eugenol] | 0.982 | 1.21 | 0.897 | 0.958 | 0.497 | 1.51
35 | O=C1CN(/N=C/c2ccc([N+](=O)[O-])o2)C(=O)N1 [Nitrofurantoin] | 1.11 | 0.86 | 1.02 | 0.744 | 0.699 | 0.831
36 | CN1CCc2c(c3ccccc3n2Cc2ccccc2)C1 [Mebhydrolin napadisylate] | 1.27 | 1.06 | 0.544 | 1.03 | 1.31 | 1.49
37 | CCn1cc(C(=O)O)c(=O)c2cc(F)c(N3CCNCC3)nc21 [Enoxacin] | 1.03 | 0.783 | 1.59 | 0.837 | 2.02 | 1.35
38 | FC(F)(F)C(Cl)Br (stereo not drawn) [Halothane] | 0.835 | 0.628 | 0.788 | 1 | 0.854 | 1.59
39 | OCc1c[nH]c2ccccc12 [Indole-3-carbinol] | 1.05 | 1.17 | 0.838 | 0.767 | 0.598 | 1.05
40 | Cn1c(=O)c2c(ncn2CC(O)CO)n(C)c1=O (stereo not drawn) [Dyphylline] | 1.02 | 0.909 | 0.59 | 1.07 | 1.05 | 1.59
41 | CC(C)OC(=O)CCC/C=C\C[C@@H]1[C@@H](CC[C@@H](O)CCc2ccccc2)[C@H](O)C[C@@H]1O [Latanoprost] | 1.13 | 0.914 | 0.738 | 1.14 | 0.925 | 1.15
42 | NC1=N[C@@]2(c3cc(NC(=O)c4ccc(F)cn4)ccc3F)COC[C@H]2CS1 | 1.08 | 1.29 | 1.47 | 1.04 | 0.861 | 1.05
43 | Clc1ccccc1CN1CCc2sccc2C1 [Ticlopidine HCl] | 1.29 | 1.12 | 1.3 | 1.59 | 0.746 | 1.56
44 | O=C1NC(=O)/C(=C/c2ccc3nccc(-c4ccncc4)c3c2)S1 | 1.74 | 2.75 | 2 | 1.86 | 0.698 | 2.91
45 | O=c1[nH]c(=O)n([C@H]2C[C@H](O)[C@@H](CO)O2)cc1F [Floxuridine] | 1.86 | 3 | 2.5 | 1.73 | 2.61 | 2.71
46 | Cc1nnc(NS(=O)(=O)c2ccc(N)cc2)s1 [Sulfamethizole] | 1.54 | 0.798 | 1.76 | 0.908 | 0.498 | 1.11
47 | O=C1c2cccc(O)c2C(=O)c2c(O)cccc21 [Danthron] | 1.02 | 0.914 | 1.19 | 0.924 | 0.868 | 1.12
48 | CCN(CCCCOC(=O)c1ccc(OC)c(OC)c1)C(C)Cc1ccc(OC)cc1 (stereo not drawn) [Mebeverine Hydrochloride] | 0.875 | 1.21 | 1.06 | 1.29 | 0.855 | 1.91
